Screening data: PubChem BioAssay, National Center for Advancing Translational Sciences (NCATS)
Rows were chosen to be rich in hits. Some 8.8% of all compounds tested hit in one or more screens of this group.
HTT cytoprotect: qHTS Multiplex Assay to Identify Dual Action Probes in a Cell Model of Huntington: Cytoprotection (ATP) | PC12 HTT-Q103 induced, cytoprotection, ATP luminescence, 40 h | Potency, µM (titrated, usually from 56.4 µM), for the others: cytoprotection (ATP increase), hits mostly activators | 230,000 compounds, 0.14% hits | AID 1471, 2008; further: % of control where 0% means no effect; nearly all actives have a fitted effect of over 45% in size
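Rat PC12, Q103 Htt exon1-GFP fusion, ecdysone promoter; tebufenozide inducer 100 nM final; compound titration; qHTS, 1500 cells/well; ATPlite luminescent read.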
ALDH1A1 block: qHTS Assay for Inhibitors of Aldehyde Dehydrogenase 1 (ALDH1A1); 220,000 compounds, 7.3% hits; Purified ALDH1A1, NADH fluorescence, propionaldehyde substrate; AID 1030, 2008; Potency, µM (titrated, usually from 75.3 µM), without a hit: at the top dose activity, negative = inhibition, usual class: inhibitors; Aldehyde dehydrogenase 1A1 (Homo sapiens), P00352; active means well fitted inhibition curve with a large enough effect, not every such curve was filed as active; inconclusive means small, poorly fitted or top-dose-only effect, or another doubt; inactive means no such curve, though single readings can be large or run the other way;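 further: plate controls were no enzyme wells and a reference inhibitor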
Target sequence (P00352 whole entry, looked up): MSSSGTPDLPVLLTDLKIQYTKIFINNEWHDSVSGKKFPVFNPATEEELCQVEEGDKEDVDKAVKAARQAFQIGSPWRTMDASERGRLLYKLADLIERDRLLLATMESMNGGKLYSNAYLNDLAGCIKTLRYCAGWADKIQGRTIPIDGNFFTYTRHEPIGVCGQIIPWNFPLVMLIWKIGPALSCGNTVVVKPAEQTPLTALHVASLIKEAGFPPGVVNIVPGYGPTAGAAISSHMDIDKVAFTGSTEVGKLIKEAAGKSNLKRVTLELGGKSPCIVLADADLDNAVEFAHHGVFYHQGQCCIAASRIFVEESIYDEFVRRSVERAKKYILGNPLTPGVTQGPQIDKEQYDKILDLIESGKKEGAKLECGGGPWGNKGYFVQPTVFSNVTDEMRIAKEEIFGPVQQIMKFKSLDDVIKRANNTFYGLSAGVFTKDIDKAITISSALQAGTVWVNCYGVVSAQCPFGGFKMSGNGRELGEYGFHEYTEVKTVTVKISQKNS
HTT aggregate: qHTS Multiplex Assay to Identify Dual Action Probes in a Cell Model of Huntington: Aggregate Formation (GFP). PC12 HttQ103-GFP aggregates, Acumen cytometry, 40 h. Potency, µM (series often up to 46.1 µM), without a hit: top-dose activity change, negative = inhibition, hits mostly inhibitors. 220,000 compounds, 1.1% hits; further: on the % scale 0 is the no-effect control and ±100 the full control effect; nearly all actives have a fitted effect of over 60% in size
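Huntingtin Q103 exon 1–GFP aggregates in induced PC12 cells (100 nM tebufenozide) were quantified by cytometry from lysates, with compounds dosed in titration.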
HPGD inh: qHTS Assay for Inhibitors of HPGD (15-Hydroxyprostaglandin Dehydrogenase). purified HPGD, NADH fluorescence kinetic, PGE2 substrate. Potency, µM, for the others: at the highest dose activity change, negative = inhibition, usual class: inhibitors. 150,000 compounds, 4.3% hits. AID 894, 2007. 15-hydroxyprostaglandin dehydrogenase [NAD(+)] (Homo sapiens), P15428; active means well fitted inhibition curve with a large enough effect, not every such curve was filed as active; inconclusive means small, poorly fitted or top-dose-only effect, or another doubt; inactive means no such curve, though single readings can be large or run the other way; further: on the % scale 0 is the no-effect control and ±100 the full control effect
Target sequence (P15428 whole entry, looked up): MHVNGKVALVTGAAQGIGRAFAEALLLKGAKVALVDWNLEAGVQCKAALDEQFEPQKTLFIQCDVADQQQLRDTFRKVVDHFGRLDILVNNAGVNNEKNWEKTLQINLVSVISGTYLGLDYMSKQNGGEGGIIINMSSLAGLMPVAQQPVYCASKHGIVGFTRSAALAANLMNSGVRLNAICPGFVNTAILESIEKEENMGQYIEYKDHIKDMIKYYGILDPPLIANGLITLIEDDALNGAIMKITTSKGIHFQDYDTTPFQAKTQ
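20 nM HPGD preincubated 15 min at room temperature with compound in 50 mM Tris-HCl pH 8, 0.01% Tween 20. Started with 1 mM NAD+ and 30 uM prostaglandin E2; NADH fluorescence (360/450 nm) read 5 times over 30-s intervals, last minus first.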
Lamin A splicing: qHTS Assay for Modulators of Lamin A Splicing | HeLa LMNA splicing GFP/RFP minigene ratio, 48 h | AID 1487, 2009 | Potency, µM (highest dose often 46.1 µM), for the others: at the highest dose ratio change, negative = inhibition, actives largely listed as inhibitors | 200,000 compounds, 0.01% hits; active means well fitted inhibition curve with a large enough effect in the signal ratio, with a control signal flat, not every such curve was filed as active; inconclusive means small, poorly fitted or top-dose-only effect, or effect the other way, or a change in a side signal; the % refers to the signal ratio; further: on the % scale 0 is the no-effect control and ±100 the full control effect
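Read-out is the ratio of GFP to DsRed2 object intensity, acquired by 488 nm laser-scanning cytometry on HeLa lamin A-EGFP minigene reporter cells. Compound incubation 48 hrs at 37 °C in Opti-MEM with 2% FBS; DMSO 0.5% final.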
* hit, by the source's call; ? = inconclusive; . = no result shown; [ ] = another dose, or the depositor's remark. Unless noted, the call rests on the fitted dose curve; in most records, active means well fitted curve in the direction sought with a large enough effect; inconclusive means small, poorly fitted or top-dose-only effect, or another doubt; inactive means no such curve, though single readings can be large; an effect the other way counts as inactive or inconclusive. Potency means the concentration at half of the fitted maximal effect.

SMILES	HTT cytoprotect	ALDH1A1 block	HTT aggregate	HPGD inh	Lamin A splicing
O=C(O)CC(C(=O)O)c1cn(Cc2ccccc2)c2ccccc12 (configuration not stated)	-19.3%	11.2µM*	-12.5%	-11.1%	-0.3%
CCOC(=O)c1c(C(=O)OCC)c(C)n(N2C(=O)CSC2=S)c1C	5.6%[10 µM]	1.5%	0.891µM*	-14.3%	4.0%
CCOC(=O)c1c(NC(=O)c2noc3c2CCCC3)sc(C)c1C	4.5%	22.4µM*	-12.4%	?	-1.2%
COc1ccc(CC2(CO)CCN(S(=O)(=O)c3c(C)nn(C)c3Cl)CC2)cc1	-0.2%[10 µM]	-3.7%	22.2%[9.22 µM]	.	.
Cc1ccc(S(=O)(=O)N/N=C/c2cccn2-c2ccc(Cl)cc2)cc1	-102.8%	-0.3%	15.5%	-20.0%	21.6%
Cc1ccc2[nH]c(C)cc(=S)c2c1	?	17.8µM*	10.4%	.	.
CCOCC(=O)Nc1nnc(COc2ccc(Cl)cc2)s1	-35.1%	3.55µM*	10.3%	11.2µM*	?
COc1cc(C(Nc2ccc(S(=O)(=O)NCC3CCCO3)cc2)C(=O)NC(C)(C)C)cc(OC)c1OC (configuration not stated)	19.2%[10 µM]	.	0.0%[9.22 µM]	.	.
O=C(N/N=C/c1ccc(OC(F)F)cc1)c1cccc(S(=O)(=O)N2CCOCC2)c1	-15.1%[10 µM]	9.7%	-13.1%[9.22 µM]	.	?
COc1ccc(C(C)(C)C)cc1NC(=O)Nc1ccc2c(c1)OCO2	11.6%[10 µM]	5.3%	17.8µM*	-13.0%	?
N#Cc1ccccc1CN1C(=O)S/C(=C/c2cccn2-c2ccc(C(=O)O)cc2)C1=O	-1.8%	0.501µM*	-24.7%	28.2µM*	10.7%
Cc1ccc(SCC(=O)Nc2ccc(O)c(-c3nc4cc(C)ccc4o3)c2)cc1	.	.	.	.	6.5%[46 µM]
Cc1ccc(S(=O)(=O)/N=C2/NC(=O)/C(=C/c3ccncc3)S2)cc1	?	?	-3.4%	14.1µM*	15.6%
CSCC[C@H](NC(=O)C(C)Oc1ccc(Cl)cc1)c1nc2ccccc2[nH]1 (some centres not stated)	9.1%[10 µM]	1.6%	-15.0%	-8.3%	?
CN(C)S(=O)(=O)c1cccc(NC(=S)NCc2ccco2)c1	-16.1%	31.6µM*	-0.8%	.	.
CCN(CC)S(=O)(=O)c1ccc(C(=O)NCc2cccs2)cc1	-31.5%	-7.1%	4.2%	-16.2%	4.0%
O=C1CC(NCc2ccc3c(c2)OCO3)C(=O)N1CCc1ccccc1 (configuration not stated)	-8.0%	14.1µM*	4.0%	-18.8%	6.8%
Cn1cc(C(=O)CCl)c2ccccc21	-2.5%[10 µM]	0.0631µM*	-10.5%[9.22 µM]	.	?
Cc1ccc(C(=O)O)cc1NC(=O)CCc1ccccc1	?	8.5%	-4.9%	.	-6.3%[46 µM]
O=C(Nc1nccs1)c1nc(-c2ccccc2)n(-c2ccccc2)n1	-5.0%	2.6%	-8.3%	-5.9%	-0.6%
Nc1nc(Sc2ccc([N+](=O)[O-])c3nonc23)c2[nH]cnc2n1	-9.9%[10 µM]	2µM*	.	1.26µM*	.
COc1ccc(C(=O)NCc2nnc(SCC(=O)N3CCc4ccccc43)n2C2CCCCC2)cc1	-2.3%[10 µM]	22.1%	5.9%	-6.6%	-2.0%
Cc1ccc(NC(=O)CCC(=O)NNC(=S)Nc2ccccc2)c(C)c1	15.6%[10 µM]	8.91µM*	7.6%[9.22 µM]	.	?
COc1ccc(C(=O)NC(=S)Nc2nc(C)c(C(=O)N(C)C)s2)cc1	-5.8%	?	19.6%	-15.5%	-0.9%
Cc1c(Cl)c([N+](=O)[O-])nn1CCCC(=O)Nc1ccc(Cl)cc1Cl	12.7%[10 µM]	?	8.0%	-4.0%	-8.4%
SMILES	HTT cytoprotect	ALDH1A1 block	HTT aggregate	HPGD inh	Lamin A splicing
CN(CCCNC(=O)Cn1cccc1C(=O)c1ccccc1)C1CCCCC1	-15.8%	4.7%	4.1%	.	.
CCCCC(=O)NC(=S)Nc1cccc(NC(=O)c2ccccc2)c1	.	?	10.5%	.	.
Cc1cccc(NS(=O)(=O)c2cc(NC(=O)CC(=O)c3ccc([N+](=O)[O-])cc3)ccc2C)c1	1.3%	-8.3%	12.2%[9.22 µM]	.	-13.5%[9.22 µM]
Cc1ccc(S(=O)(=O)c2c(Nc3ccccc3)sc(C(=O)c3ccc4c(c3)OCO4)c2N)cc1	.	.	.	.	-6.6%[46 µM]
Cc1cc(C)c(NC(=O)CSc2nccn2C)c(C)c1	-2.6%[10 µM]	-7.3%	4.0%	6.31µM*	4.0%
O=c1c2nncn2c2cccnc2n1CCNc1ncc(C(F)(F)F)cc1Cl	18.8%[10 µM]	.	-1.8%[9.22 µM]	.	.
C#CC[N+](C)(C)CCCCCCCCCC	-7.1%[10 µM]	1.9%	?	-10.1%	?
O=C1CC(N2CCOCC2)C(=O)N1c1cc(Cl)cc(Cl)c1 (configuration not stated)	-11.8%	3.16µM*	-7.1%	-25.7%	5.7%
CCN(CC)c1ccc(/C=N/N=C(N)N)c(O)c1	-73.2%[10 µM]	?	0.708µM*	.	-18.2%[46 µM]
N/C(Cc1ccc(Cl)cc1Cl)=N\OC(=O)c1ccc(Br)o1	25.1%[10 µM]	.	4.0%[9.22 µM]	.	-11.8%[46 µM]
CCN(CC)c1ccc(NC(=O)c2ccccc2Br)cc1S(=O)(=O)Nc1ccccc1OC	32.0%[10 µM]	1.58µM*	28.1%	2.24µM*	?
COc1ccc(CCNC(=O)CSc2nc3nc(C)c(Cc4ccc(C)cc4)c(C)n3n2)cc1OC	.	.	.	.	0.0%[46 µM]
O=C(NCC(c1cccnc1)N1CCOCC1)C(=O)Nc1cccc(Cl)c1 (configuration not stated)	.	.	.	.	11.6%[46 µM]
C[C@@H]1CC[C@H]2C(=O)NC[C@@H](O)CN2[C@@H]1c1ccc(Br)cc1	1.7%[10 µM]	1.2%[13.5 µM]	.	.	.
COC(=O)c1ccc(CN2CCN(Cc3ccc(C(=O)OC)o3)CC2)o1	3.6%[10 µM]	22.4µM*	15.6%	-8.7%	13.1%
O=C(NC1CC(=O)N(c2cccc(F)c2)C1)C(c1ccccc1)c1ccccc1 (configuration not stated)	.	.	.	.	2.0%[46 µM]
CC(C)CCNC(=O)c1ccc(Cn2c(SCC(N)=O)nc3ccccc3c2=O)cc1	.	.	.	.	-7.8%[46 µM]
CCN(CC)c1ccc(NC(=O)c2ccc(=O)[nH]c2)cc1S(=O)(=O)Nc1ccccc1OC	-58.4%	3.98µM*	24.4%	.	-12.8%[46 µM]
Cc1cccc(NC(c2ccc(O)cc2)c2ccc3ccc(C)nc3c2O)n1 (configuration not stated)	14.4%	7.94µM*	40.0%	17.8µM*	?
O=C(NCc1ccccc1)c1ccc2c(=O)[nH]c3c(C(=O)NCC4CCCO4)sc(=S)n3c2c1 (configuration not stated)	-5.9%[10 µM]	20µM*	20.8%	.	?
CCN(CC)c1ccc(NC(=O)c2cccc(OC)c2)c(C)c1	-23.7%	-9.3%	?	-5.7%	?
CCOCc1cnc(C)nc1NCC(=O)c1c(C)n(C)c2ccc(OC)cc12	-7.9%[10 µM]	31.6µM*	-13.7%	-6.8%	13.1%
